Test results as given in PubChem BioAssay (Tox21).
Inconclusive results are not listed. Calls of active or inactive are those of the source. The call rests on the fitted dose curve.

Key:
[1] = biological target: Acetylcholinesterase (Homo sapiens) (UniProt P22303); experiment: Acetylcholinesterase (AChE) small molecule antagonists: colormetric cell-based qHTS assay (AID 1347395); conditions: SH-SY5Y cells AChE activity, colorimetric (Ellman); series mostly up to 115 µM; further: nearly all actives have a fitted effect of over 30% in size; further: potency means the concentration at half of the fitted maximal effect
Sequence of Acetylcholinesterase (Homo sapiens) (P22303 whole entry, looked up): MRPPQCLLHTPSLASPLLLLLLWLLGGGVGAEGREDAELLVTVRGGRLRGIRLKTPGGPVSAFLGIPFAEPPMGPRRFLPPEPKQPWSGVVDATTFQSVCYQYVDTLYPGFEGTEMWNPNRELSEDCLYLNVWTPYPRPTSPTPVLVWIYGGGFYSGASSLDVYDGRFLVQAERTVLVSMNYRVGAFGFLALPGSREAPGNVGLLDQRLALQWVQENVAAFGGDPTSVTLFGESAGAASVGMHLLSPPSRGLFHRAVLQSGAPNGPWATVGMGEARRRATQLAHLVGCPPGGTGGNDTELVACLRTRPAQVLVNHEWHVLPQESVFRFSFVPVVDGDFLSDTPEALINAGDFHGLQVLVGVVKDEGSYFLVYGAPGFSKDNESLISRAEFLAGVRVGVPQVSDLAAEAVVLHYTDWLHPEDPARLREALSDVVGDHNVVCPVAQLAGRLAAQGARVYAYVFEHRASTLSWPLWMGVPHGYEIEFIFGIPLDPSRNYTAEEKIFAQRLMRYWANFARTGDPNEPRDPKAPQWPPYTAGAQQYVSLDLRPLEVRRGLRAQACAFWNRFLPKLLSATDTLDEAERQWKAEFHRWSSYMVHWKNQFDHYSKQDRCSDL
Outline: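 Cells (SH-SY5Y, 2,000 per well) are seeded and left overnight at 37 C. Compound is added for 30 min, then DTNB and acetylthiocholine for a further 90 min at 37 C before absorbance-based thiocholine detection.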

[2] = biological target: Acetylcholinesterase (Homo sapiens) (UniProt P22303); experiment: Acetylcholinesterase (AChE) small molecule antagonists: enzyme-based qHTS assay (AID 1347397); conditions: Potency: AChE enzyme activity inhibition; outcome: AChE enzyme activity inhibition; series mostly up to 115 µM; further: nearly all actives have a fitted effect of over 55% in size
Outline: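 rhAChE 50 mU/mL (dispensed) + cpd or DMSO, 30 min RT; add DTNB/acetylthiocholine cocktail, 10 min RT; colorimetric thiocholine readout. qHTS, 1536-well format.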

[3] = biological target: Acetylcholinesterase (Homo sapiens) (UniProt P22303); experiment: Acetylcholinesterase (AChE) small molecule antagonists: fluorescence cell-based qHTS assay (AID 1347398); conditions: SH-SY5Y cells; Potency: AChE activity; outcome: AChE activity; series mostly up to 115 µM; further: nearly all actives have a fitted effect of over 50% in size; further: potency means the concentration at half of the fitted maximal effect
Outline: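 Read-out is Thiolite Green fluorescence at Ex/Em = 490/520 nm, formed by reaction with thiocholine released when cellular AChE in SH-SY5Y cells hydrolyzes acetylthiocholine. Compounds were preincubated 30 min at 37 C before substrate.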

[4] = biological target: Acetylcholinesterase (Homo sapiens) (UniProt P22303); experiment: Acetylcholinesterase (AChE) small molecule antagonists: enzyme-based qHTS assay with human liver microsomes (AID 1347399); conditions: Potency: qHTS inhibition; outcome: qHTS inhibition; series mostly up to 115 µM; further: nearly all actives have a fitted effect of over 60% in size
Outline: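 Recombinant human AChE (50 mU/mL in the enzyme mix) and human liver microsomes (0.25 mg/mL final) were preincubated with compound and NADPH (0.25 mg/mL final) for 30 min at 37 C. Acetylthiocholine/DTNB was then added; thiocholine was read colorimetrically after 10 min at room temperature.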
On the % scale 0 is the no-effect control and ±100 the full control effect.

Cc1cc(C)c(/C=C2\C(=O)Nc3ccccc32)[nH]1
inactive: Potency [1] | Potency [2] | Potency [3] | Potency [4]

OC[C@@H](O)[C@@H](O[C@@H]1O[C@H](CO)[C@H](O)[C@H](O)[C@H]1O)[C@H](O)[C@@H](O)CO
inactive: Potency [1] | Potency [2] | Potency [3] | Potency [4]

CCCCCCCCCCN
inactive: Potency [1] | Potency [2] | Potency [3] | Potency [4]

CCCCCCCC/C=C\CCCCCCCC(=O)OC
inactive: Potency [1] | Potency [2] | Potency [3] | Potency [4]

C=CCCC=C
inactive: Potency [1] | Potency [2] | Potency [3] | Potency [4]

C1COCO1
inactive: Potency [1] | Potency [2] | Potency [3] | Potency [4]

O=C(O)c1cccc(O)c1
inactive: Potency [1] | Potency [2] | Potency [3] | Potency [4]

COc1cc([N+](=O)[O-])ccc1N
inactive: Potency [1] | Potency [2] | Potency [3] | Potency [4]

CC(=O)CCCCn1c(=O)c2c(ncn2C)n(C)c1=O
inactive: Potency [1] | Potency [2] | Potency [3] | Potency [4]

CCOC(=O)c1ccc(OC(=O)CCCCCN=C(N)N)cc1
inactive: outcome [1] | outcome [2] | outcome [3] | outcome [4]

O=C(c1ccc(O)cc1)c1ccc(O)cc1
inactive: Potency [1] | Potency [2] | Potency [3] | Potency [4]

NS(=O)(=O)c1ccc(NC(=O)CCC(=O)O)cc1
inactive: Potency [1] | Potency [2] | Potency [3] | Potency [4]

CCCCOCCOC(=O)COc1cc(Cl)c(Cl)cc1Cl
inactive: Potency [1] | Potency [2] | Potency [3] | Potency [4]

CCn1nc(C)c2c1C(=O)NCC(c1ccc(O)cc1)=N2
inactive: Potency [1] | Potency [2] | Potency [3] | Potency [4]

CC(CCc1ccccc1)NCC(O)c1ccc(O)c(C(N)=O)c1 (stereo not drawn)
inactive: Potency [1] | Potency [2] | Potency [3] | Potency [4]

CN1C(C)(C)CC(O)CC1(C)C
inactive: Potency [1] | Potency [2] | Potency [3] | Potency [4]

CC(C)c1ccc2sc3ccccc3c(=O)c2c1
inactive: Potency [1] | Potency [2] | Potency [3] | Potency [4]

COc1cccc2c1C(=O)c1c(O)c3c(c(O)c1C2=O)C[C@@](O)(C(=O)CO)C[C@@H]3O[C@H]1C[C@H](N)[C@H](O)[C@H](C)O1
active: Potency [1] 8.71 µM
inactive: Potency [2] | Potency [3] | Potency [4]

Cc1oc(=O)oc1CN1CCN(c2cc3c(cc2F)c(=O)c(C(=O)O)c2n3C(C)S2)CC1 (stereo not drawn)
inactive: Potency [1] | Potency [2] | Potency [3] | Potency [4]

OC[C@H](Cc1cccc(O)c1)[C@H](CO)Cc1cccc(O)c1
inactive: Potency [1] | Potency [2] | Potency [3] | Potency [4]

CC(=O)C1(C)CC2=C(CCCC2(C)C)CC1C (stereo not drawn)
inactive: Potency [1] | Potency [2] | Potency [3] | Potency [4]

N#Cc1ccc(C(=O)O)cc1
inactive: Potency [1] | Potency [2] | Potency [3] | Potency [4]

Cc1ccc2c(c1)C(=O)c1ccccc1C2=O
inactive: Potency [1] | Potency [2] | Potency [3] | Potency [4]

CCCC(=O)OC
inactive: Potency [1] | Potency [2] | Potency [3] | Potency [4]

C[C@H](NC(CCc1ccccc1)C(=O)O)C(=O)N1CCC[C@H]1C(=O)O (stereo partly drawn)
inactive: Potency [1] | Potency [2] | Potency [3] | Potency [4]

COCCOC(=O)C1=C(C)NC(C)=C(C(=O)OC(C)C)C1c1cccc([N+](=O)[O-])c1 (stereo not drawn)
inactive: Potency [1] | Potency [2] | Potency [3] | Potency [4]

COC(=O)c1ccc(C)cc1C1=NC(C)(C(C)C)C(=O)N1 (stereo not drawn)
inactive: Potency [1] | Potency [2] | Potency [3] | Potency [4]

OCC(O)[C@@H](O)[C@H](O)[C@H](O)CO[C@H]1O[C@H](CO)[C@@H](O)[C@H](O)[C@H]1O (stereo partly drawn)
inactive: Potency [1] | Potency [2] | Potency [3] | Potency [4]

N[C@@H](Cc1c[nH]c2ccc(O)cc12)C(=O)O
inactive: Potency [1] | Potency [2] | Potency [3] | Potency [4]

CC(=O)OCCC1CCCCC1
inactive: Potency [1] | Potency [2] | Potency [3] | Potency [4]

CC(=O)N1C[C@H](O)C[C@H]1C(=O)O
inactive: Potency [1] | Potency [2] | Potency [3] | Potency [4]

O=C=NCc1cccc(CN=C=O)c1
inactive: activity, negative = inhibition [1] -0.545% [at 23.6 µM] | activity change, negative = inhibition [2] 0.393% [at 23.6 µM] | activity change, negative = inhibition [3] -0.0492% [at 23.8 µM] | activity change, negative = inhibition [4] 0.648% [at 23.6 µM]

CCCCCCCCCCCCCCCCI
inactive: activity, negative = inhibition [1] 1.24% [at 23.6 µM] | activity change, negative = inhibition [2] 1.36% [at 23.6 µM] | activity change, negative = inhibition [3] 3.93% [at 23.8 µM] | activity change, negative = inhibition [4] 0.294% [at 23.6 µM]

NC(=O)NC1NC(=O)NC1=O (stereo not drawn)
inactive: Potency [1] | Potency [2] | Potency [3] | Potency [4]

C=C(C)C(=O)OCC1CCCO1 (stereo not drawn)
inactive: Potency [1] | Potency [2] | Potency [3] | Potency [4]

CC(N)=O
inactive: Potency [1] | Potency [2] | Potency [3] | Potency [4]

COc1ccc(NC(C)=O)cc1N
inactive: Potency [1] | Potency [2] | Potency [3] | Potency [4]

CCCC(C)CC (stereo not drawn)
inactive: Potency [1] | Potency [2] | Potency [3] | Potency [4]

NC(=O)Cn1c(=O)cc(CCN2CCN(c3nccc4sccc34)CC2)c2ccc(F)cc21
inactive: Potency [2] | Potency [4]
active: Potency [1] 35.6 µM | Potency [3] 35.6 µM

CC(=O)CCc1ccccc1
inactive: Potency [1] | Potency [2] | Potency [3] | Potency [4]

CCCCCCCCCCCCCCCC(=O)OCC
inactive: Potency [1] | Potency [2] | Potency [3] | Potency [4]

OCCCCCO
inactive: Potency [1] | Potency [2] | Potency [3] | Potency [4]

CC(C)COC(=O)CCCCC(=O)OCC(C)C
inactive: Potency [1] | Potency [2] | Potency [3] | Potency [4]

O=S(=O)(Cl)c1c(Cl)cccc1Cl
inactive: Potency [1] | Potency [2] | Potency [3] | Potency [4]

CN(C)c1ccc(O)c2c1C[C@H]1C[C@H]3[C@H](N(C)C)C(=O)C(C(N)=O)=C(O)[C@@]3(O)C(=O)C1=C2O
inactive: Potency [1] | Potency [2] | Potency [3] | Potency [4]

ClCCCl
inactive: Potency [1] | Potency [2] | Potency [3] | Potency [4]

CC(CN)CCCN (stereo not drawn)
inactive: Potency [1] | Potency [2] | Potency [3] | Potency [4]

COc1cc2c(cc1OC)CN(C(=O)[C@H](C)N[C@@H](CCc1ccccc1)C(=O)O)[C@H](C(=O)O)C2
inactive: Potency [1] | Potency [2] | Potency [3] | Potency [4]

C=C(C)C(=O)OCCOP(=O)(O)O
inactive: Potency [1] | Potency [2] | Potency [3] | Potency [4]

COc1ccc(OC)cc1
inactive: Potency [1] | Potency [2] | Potency [3] | Potency [4]

Cc1nc(C2CCCCC2)c(-c2ccc(S(N)(=O)=O)c(F)c2)o1
inactive: Potency [1] | Potency [2] | Potency [3] | Potency [4]

O=C1CCCCCCCCCCCCCCO1
inactive: Potency [1] | Potency [2] | Potency [3] | Potency [4]

CCOc1ccc2nc(S(N)(=O)=O)sc2c1
inactive: Potency [1] | Potency [2] | Potency [3] | Potency [4]

CCc1cc(Cl)c(OC)c(C(=O)NC[C@@H]2CCCN2CC)c1O
inactive: Potency [1] | Potency [2] | Potency [3] | Potency [4]

Cc1ccc(C=O)cc1C
inactive: Potency [1] | Potency [2] | Potency [3] | Potency [4]

CCCCCCCCC(=O)OCC
inactive: Potency [1] | Potency [2] | Potency [3] | Potency [4]

NC(=O)COCCN1CCN(C(c2ccccc2)c2ccc(Cl)cc2)CC1 (stereo not drawn)
inactive: Potency [1] | Potency [2] | Potency [3] | Potency [4]

CC(=O)O[C@H]1CC[C@@]2(C)C(=CC[C@@H]3[C@@H]2CC[C@]2(C)C(C(C)=O)=CC[C@@H]32)C1
inactive: Potency [1] | Potency [2] | Potency [3] | Potency [4]

NC(N)=O
inactive: Potency [1] | Potency [2] | Potency [3] | Potency [4]

CC(C)CC(=O)O
inactive: Potency [1] | Potency [2] | Potency [3] | Potency [4]

CCOC(=O)C(C)C(C)=O (stereo not drawn)
inactive: Potency [1] | Potency [2] | Potency [3] | Potency [4]

O=S(=O)(O)c1ccc(O)c2ncccc12
inactive: Potency [1] | Potency [2] | Potency [3] | Potency [4]

Nc1ccc2c(c1)C(=O)c1ccccc1C2=O
inactive: Potency [1] | Potency [2] | Potency [3] | Potency [4]

CCCCCCCCCCCCCCCCCC(=O)OCC(O)CO (stereo not drawn)
inactive: Potency [1] | Potency [2] | Potency [3] | Potency [4]

Cc1sccc1Br
inactive: Potency [1] | Potency [2] | Potency [3] | Potency [4]

CC(=O)N[C@@H](Cc1ccc(O)cc1)C(=O)O
inactive: Potency [1] | Potency [2] | Potency [3] | Potency [4]

COCC(=O)O
inactive: Potency [1] | Potency [2] | Potency [3] | Potency [4]

CCOC(=O)c1cc(=O)c2c(OCC(COc3cccc4oc(C(=O)OCC)cc(=O)c34)OC(=O)[C@@H](N)CCCCN)cccc2o1
inactive: Potency [1] | Potency [2] | Potency [3] | Potency [4]

C=Cc1ccncc1
inactive: Potency [1] | Potency [2] | Potency [3] | Potency [4]

CC(=O)Oc1c(C)c(C)c2c(c1C)CC[C@@](C)(CCC[C@H](C)CCC[C@H](C)CCCC(C)C)O2
inactive: Potency [1] | Potency [2] | Potency [3] | Potency [4]

Cc1cccc(C(=O)O)c1
inactive: Potency [1] | Potency [2] | Potency [3] | Potency [4]

Cc1cccc(Nc2ccncc2S(=O)(=O)NC(=O)NC(C)C)c1
inactive: Potency [1] | Potency [2] | Potency [3] | Potency [4]

CCNCCO
inactive: Potency [1] | Potency [2] | Potency [3] | Potency [4]

O=C(O)CCCCCCCCC(=O)O
inactive: Potency [1] | Potency [2] | Potency [3] | Potency [4]

CC(=O)Nc1ccc2c(c1)Cc1cc(NC(C)=O)ccc1-2
inactive: Potency [1] | Potency [2] | Potency [3] | Potency [4]

CC/C=C1/OC(=O)c2ccccc21
inactive: Potency [1] | Potency [2] | Potency [3] | Potency [4]

Cc1cccc(C)c1NC(=O)CN1CCCC1
inactive: Potency [1] | Potency [2] | Potency [3] | Potency [4]
